HT1080 IDH1KD tx = toxicity to HT-1080 IDH1 knockdown cells (counter line); AID 686971; Potency, µM (titrated, usually from 46.1 µM), hits mostly cytotoxic; 2% of 360,000 active; HT-1080 IDH1 knockdown viability, ATP luminescence, 48 h
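Knockdown cells (IDH1KD HT-1080) received compounds 2 h after plating at 750 cells/well and were kept 48 h at 37 °C in 5% FBS RPMI. A CellTiter-Glo luminescence read gave % activity for curve fitting.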
KB-3-1 tox = kills parental KB-3-1 adenocarcinoma cells. KB-3-1 viability, CellTiter-Glo ATP luminescence, 72 h. Potency, µM (titrated, usually from 46.1 µM), most hits filed as cytotoxic. 1.4% of 400,000 active; note: nearly all actives have a fitted effect of over 60% in size
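Multi-concentration cytotoxicity screen in KB-3-1 cells grown in DMEM lacking phenol red with 10% FBS. After 72 h at 37 °C with compound, ATP-dependent luminescence was recorded.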
SW480 rerep = inducers of DNA re-replication in SW480 colon cancer cells | SW480 DNA re-replication, Hoechst DNA content imaging, 48 h | Potency, µM (highest dose often 46.1 µM), most hits filed as activators | 1.8% of 340,000 active | AID 624297; note: nearly all actives have a fitted effect of over 55% in size
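Compounds, transferred as 23 nL by pin tool, were incubated with cells for 48 hr; DNA content per nucleus was then quantified by Hoechst staining and fluorescence plate imaging.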
KB-V1 cytotox = kills drug-selected multidrug resistant KB-V1 cells; KB-V1 MDR cells viability, CellTiter-Glo, 72 h; Potency, µM (doses to about 46.1 µM), most hits filed as cytotoxic; 3.4% of 400,000 active; AID 1347076; note: nearly all actives have a fitted effect of over 60% in size
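Following 72 h at 37 degrees C with compound, KB-V1 cell viability was read by CellTiter-Glo luminescence, medium being phenol-red-free DMEM plus 10% FBS; concentration-response parameters came from normalized, curve-fitted qHTS data.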
MCF10A rerep = induces DNA re-replication in MCF 10a normal breast cells; MCF 10A DNA re-replication, Hoechst nuclear intensity, 48 h; Potency, µM (doses to about 46.1 µM), actives largely listed as activators; 2.9% of 350,000 active; AID 624296; note: nearly all actives have a fitted effect of over 50% in size
HT1080NT lethal = kills 2HG-producing HT-1080-NT fibrosarcoma cells | 1.6% of 360,000 active | Potency, µM (doses to about 46.1 µM), actives largely listed as cytotoxic | HT-1080-NT fibrosarcoma viability, CellTiter-Glo ATP luminescence, 48 h;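 note: NT is the 2HG producing partner of a matched IDH1 knockdown line; nearly all actives have a fitted effect of over 55% in size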
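Read-out is CellTiter-Glo luminescence after 10 minutes at room temperature, following 48 hours' compound treatment of HT-1080-NT cells (750 cells/well, RPMI, 5% FBS, 37 degrees C).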
Of the large screens only hits and unclear results are named; the others gave an inactive call. This is a sample that favours compounds with a hit; in the whole collection about 7.9% have one here. Calls come from the whole dose curve; as a rule, active = well fitted curve in the direction sought with a large enough effect; inconclusive = small, poorly fitted or top-dose-only effect, or another doubt; inactive = no such curve, though single readings can be large; an effect the other way counts as inactive or inconclusive.

Cc1ccc(-c2nc(P(=O)(c3ccccc3)c3ccccc3)c(N3CCOCC3)o2)cc1	MCF10A rerep inconclusive
O=C(Nc1ccncc1)Nc1cccc(Cl)c1Cl	none
Cc1sc2ccccc2[n+]1CCCCBr	none (no result: HT1080 IDH1KD tx, SW480 rerep, MCF10A rerep, HT1080NT lethal)
Cc1cccc(-n2c3nc(=O)n(C)c(=O)c-3cc3c(Cl)cccc32)c1C	none (no result: HT1080 IDH1KD tx, SW480 rerep, MCF10A rerep, HT1080NT lethal)
CCC(C)CNC(=O)c1[nH]c(C(F)(F)F)nc1-c1ccccc1 (configuration not stated)	KB-V1 cytotox inconclusive (no result: SW480 rerep, MCF10A rerep)
Cc1cc(Nc2nc3ccccc3c3nnc(C)n23)ccc1Br	none (no result: HT1080 IDH1KD tx, SW480 rerep, MCF10A rerep, HT1080NT lethal)
O=C(CCSc1nc2ccccc2s1)N/N=C/c1c(O)ccc2ccccc12	HT1080 IDH1KD tx inconclusive, KB-3-1 tox inconclusive, SW480 rerep 6.5µM, MCF10A rerep 21µM, HT1080NT lethal inconclusive
NS(=O)(=O)c1ccc(NC(=O)CSc2nc3ccccc3nc2N2CCOCC2)cc1	none
O=C(c1ccccc1O)N1N=C(c2ccccc2)CC1(O)C(F)(F)F (configuration not stated)	SW480 rerep inconclusive, MCF10A rerep 20.6µM
Cc1ccc(NC(=O)/C(C#N)=C/c2cc(C)n(-c3ccc(F)cc3)c2C)cc1C	none (no result: HT1080 IDH1KD tx, SW480 rerep, MCF10A rerep, HT1080NT lethal)
COc1ccc(-c2csc(NC(=O)c3ccccc3F)n2)cc1	none
CCOC(=O)c1cc(C#N)c(Oc2cccc(C(F)(F)F)c2)nc1-c1ccccc1	MCF10A rerep inconclusive
Cc1cccc2c1-c1sc(C(=O)Nc3nccs3)cc1CO2	SW480 rerep 7.3µM, MCF10A rerep 3.7µM
OCCN1CCN(CC#CCn2c3ccccc3c3ccccc32)CC1	HT1080 IDH1KD tx inconclusive, HT1080NT lethal 21µM
O=S(=O)(Nc1cc(Sc2cccc3cccnc23)c(O)c2ccccc12)c1ccccc1	SW480 rerep 8.2µM, MCF10A rerep 23µM (no result: HT1080 IDH1KD tx, KB-3-1 tox, KB-V1 cytotox, HT1080NT lethal)
CC(=O)Nc1ccc(C(=O)N2CCCC(c3cc(C(=O)NCc4ccccc4)no3)C2)cc1 (configuration not stated)	none (no result: SW480 rerep, MCF10A rerep)
CC(C)=CCCC(C)c1cc(C(=O)NCCc2ccc(O)cc2)c(N)s1 (configuration not stated)	HT1080 IDH1KD tx inconclusive, KB-V1 cytotox inconclusive, HT1080NT lethal inconclusive (no result: SW480 rerep, MCF10A rerep)
Cc1ccc(/C=C2\SC(=S)N(C3CCS(=O)(=O)C3)C2=O)cc1 (configuration not stated)	SW480 rerep 0.0052µM
NC(=O)c1cccc(-c2coc3c(C(=O)NC4CCCCC4)cccc23)c1	HT1080 IDH1KD tx inconclusive, HT1080NT lethal inconclusive (no result: SW480 rerep, MCF10A rerep)
COc1ccc(NS(=O)(=O)c2cccc(NC(=O)CCC(=O)c3ccc(Cl)cc3)c2)cc1	HT1080 IDH1KD tx inconclusive, KB-V1 cytotox 18µM, MCF10A rerep inconclusive
CCOc1ccc(Nc2nc(N)c3ccccc3n2)cc1	HT1080 IDH1KD tx 18µM, KB-3-1 tox inconclusive, KB-V1 cytotox inconclusive, MCF10A rerep inconclusive, HT1080NT lethal 21µM
COc1cc2c(cc1OC)C(C)N(C(=O)c1cc(C)on1)CC2 (configuration not stated)	HT1080 IDH1KD tx 1.5µM, KB-3-1 tox inconclusive, SW480 rerep 0.73µM, KB-V1 cytotox 4.6µM, MCF10A rerep 1.3µM, HT1080NT lethal inconclusive
CCc1ccc(S(=O)(=O)NCc2ccc(C(=O)NCCN(Cc3ccccc3)C(C)C)cc2)cc1	HT1080 IDH1KD tx 16µM, KB-V1 cytotox inconclusive, HT1080NT lethal inconclusive (no result: SW480 rerep, MCF10A rerep)
COc1ccc(-c2csc(C(O)(c3ccccc3)C(F)(F)F)n2)cn1 (configuration not stated)	HT1080NT lethal 23µM (no result: SW480 rerep, MCF10A rerep)
COc1ccccc1NS(=O)(=O)c1cccc(C(=O)N/N=C/c2ccc3c(c2)OCCO3)c1	KB-V1 cytotox inconclusive
CCOC(=O)C1(C)CCN1C(=O)c1ccc(N(C)C)cc1 (configuration not stated)	none (no result: SW480 rerep, MCF10A rerep)
CCCCCCCCN1C(=O)[C@H](CC(=O)NCc2ccccc2)C[C@@]2(C(=O)OC)CC(C)(C)CC=C12	HT1080 IDH1KD tx inconclusive, KB-3-1 tox inconclusive, KB-V1 cytotox 18µM, HT1080NT lethal inconclusive (no result: SW480 rerep, MCF10A rerep)
CCCN(CCC)S(=O)(=O)c1ccc(C(=O)Nc2nnc(CSC)o2)cc1	HT1080 IDH1KD tx inconclusive, KB-3-1 tox 6.5µM, KB-V1 cytotox 7.3µM, MCF10A rerep inconclusive, HT1080NT lethal inconclusive
CN(C(=O)CSc1n[nH]c(-c2cccs2)n1)C1CCS(=O)(=O)C1 (configuration not stated)	none
COc1ccc(C(C[N+](=O)[O-])c2c(C)[nH]n(-c3ccccc3)c2=O)cc1 (configuration not stated)	SW480 rerep inconclusive, MCF10A rerep 12µM, HT1080NT lethal inconclusive
Cc1cccc(CSCCNC(=O)C2CCN(S(=O)(=O)Cc3ccccc3)CC2)c1	none (no result: HT1080 IDH1KD tx, SW480 rerep, MCF10A rerep, HT1080NT lethal)
O=c1c2ccccc2nc(SCCN2CCCCC2)n1CCc1ccccc1	HT1080 IDH1KD tx 15µM, SW480 rerep inconclusive, MCF10A rerep inconclusive, HT1080NT lethal inconclusive
O=C(CCC(=O)N1CCN(S(=O)(=O)c2ccc(Cl)cc2)CC1)Nc1ccc2ccccc2c1	none
Cc1cccc(NC(=O)NNC(=O)COc2ccc([N+](=O)[O-])cc2)c1C	none (no result: KB-3-1 tox, KB-V1 cytotox)
Cc1ccc(Oc2cc(NC(=O)CCCn3nc([N+](=O)[O-])cc3C)cc([N+](=O)[O-])c2)cc1	KB-V1 cytotox 5.2µM
CCCCCCn1c(SCC#N)nc2ccccc2c1=O	none (no result: HT1080 IDH1KD tx, SW480 rerep, MCF10A rerep, HT1080NT lethal)
OC1(c2ccccc2)CCN(Cc2ccccc2)C2CCCCC21 (configuration not stated)	KB-V1 cytotox 23µM
O=C(CCNS(=O)(=O)c1ccc(F)cc1)N1CCN(c2ncccn2)CC1	none (no result: SW480 rerep, MCF10A rerep)
O=C(N/N=C/C(Br)=C/c1ccccc1)c1ccccc1[N+](=O)[O-]	SW480 rerep inconclusive, MCF10A rerep inconclusive
C/C(=N\NC(=O)c1ccc(O)cc1)c1ccc(NC(=O)Cc2ccccc2)cc1	KB-V1 cytotox inconclusive
CCOCCCNC(=O)/C(C#N)=C/c1cc(OC)c(O)c([N+](=O)[O-])c1	HT1080 IDH1KD tx 4.61µM, KB-3-1 tox 7.31µM, SW480 rerep inconclusive, KB-V1 cytotox 5.8µM, MCF10A rerep 4.61µM, HT1080NT lethal 6.51µM
O=c1ccc(S(=O)(=O)N2CCCC2)cn1Cc1ccc(F)cc1	none
COC(=O)c1cc(O)cc(OC)c1C(=O)c1c(O)cc(C)cc1O	MCF10A rerep inconclusive
CCc1ccc(NCc2cc3c(C)nn(-c4ccccc4)c3[nH]c2=O)cc1	SW480 rerep inconclusive, KB-V1 cytotox 18.4µM, MCF10A rerep inconclusive, HT1080NT lethal inconclusive
